Measured values taken from PubChem BioAssay AID1159580 (chemical genetic matrix, 2015).
In all, about 5,500 compounds went through this assay and about 2,000 (36%) were called active. Not shown: some 18% with an inconclusive outcome. No stated cut-off is given here; in the data, active means normalized growth mostly below about 0.91 (no sharp cut-off); inconclusive means no clear call, values can overlap the other calls; inactive means mostly above about 0.92. The list shows a part of the results.

Test: chemical genetic growth profiling, strain panel (AID 1159580);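 further: tested at 20 µM; growth read once vehicle control cultures reached saturation at 30 °C; 1 = growth at the plate median or of vehicle wells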
Settings: growth OD
[1] = S. cerevisiae deletion strains, locus YHR030C, strain SLT2, stronger effect = lower value
[2] = S. cerevisiae deletion strains, locus YAL013W, strain DEP1, stronger effect = lower value
[3] = S. cerevisiae deletion strains, locus YBR229C, strain ROT2, stronger effect = lower value
[4] = S. cerevisiae deletion strains, locus YDL101C, strain DUN1, stronger effect = lower value
[5] = S. cerevisiae deletion strains, locus YDL134C, strain PPH21, stronger effect = lower value
[6] = S. cerevisiae deletion strains, locus YDR150W, strain NUM1, stronger effect = lower value
[7] = S. cerevisiae deletion strains, locus YEL061C, strain CIN8, stronger effect = lower value
[8] = S. cerevisiae deletion strains, locus YGR078C, strain PAC10, stronger effect = lower value
[9] = S. cerevisiae deletion strains, locus YGR229C, strain SMI1, stronger effect = lower value
[10] = S. cerevisiae deletion strains, locus YHR087W, strain rtc3, stronger effect = lower value
[11] = S. cerevisiae deletion strains, locus YJL187C, strain SWE1, stronger effect = lower value
[12] = S. cerevisiae deletion strains, locus YJR043C, strain POL32, stronger effect = lower value
[13] = S. cerevisiae deletion strains, locus YJR075W, strain HOC1, stronger effect = lower value
[14] = S. cerevisiae deletion strains, locus YKL190W, strain CNB1, stronger effect = lower value
[15] = S. cerevisiae deletion strains, locus YLR039C, strain RIC1, stronger effect = lower value
[16] = S. cerevisiae deletion strains, locus YLR058C, strain SHM2 (second series), stronger effect = lower value
[17] = S. cerevisiae deletion strains, locus YLR085C, strain ARP6, stronger effect = lower value
[18] = S. cerevisiae deletion strains, locus YLR262C, strain YPT6, stronger effect = lower value
[19] = S. cerevisiae deletion strains, locus YML094W, strain GIM5, stronger effect = lower value
[20] = S. cerevisiae deletion strains, locus YMR219W, strain ESC1, stronger effect = lower value
[21] = S. cerevisiae deletion strains, locus YMR263W, strain SAP30, stronger effect = lower value
[22] = S. cerevisiae deletion strains, locus YNL153C, strain GIM3, stronger effect = lower value
[23] = S. cerevisiae deletion strains, locus YNL298W, strain CLA4 (second series), stronger effect = lower value
[24] = S. cerevisiae deletion strains, locus YNL322C, strain KRE1, stronger effect = lower value
[25] = S. cerevisiae deletion strains, locus YNR030W, strain Alg12, stronger effect = lower value
[26] = S. cerevisiae deletion strains, locus YPL055C, strain LGE1, stronger effect = lower value
[27] = S. cerevisiae deletion strains, locus YPL241C, strain CIN2, stronger effect = lower value
[28] = S. cerevisiae deletion strains, locus YPR135W, strain CTF4, stronger effect = lower value
[29] = S. cerevisiae strains, strain wild type, stronger effect = lower value

Measured: normalized growth

CN(C(=O)C(Cl)Cl)c1ccc(OC(=O)c2ccco2)cc1
inactive: [1] 0.959 | S. cerevisiae deletion strains, locus YHR079C, strain IRE1, stronger effect = lower value 0.98 | S. cerevisiae deletion strains, locus YJL095W, strain BCK1, stronger effect = lower value 0.973 | S. cerevisiae deletion strains, locus YJR066W, strain TOR1, stronger effect = lower value 0.915 | S. cerevisiae deletion strains, locus YLR113W, strain HOG1, stronger effect = lower value 1.05 | S. cerevisiae deletion strains, locus YNL183C, strain NPR1, stronger effect = lower value 0.96 | S. cerevisiae deletion strains, locus YOR231W, strain MKK1, stronger effect = lower value 0.975 | S. cerevisiae deletion strains, locus YPL256C, strain CLN2, stronger effect = lower value 1

COC(=O)c1scc(S(=O)(=O)C(C)C)c1N/N=C(/C#N)C(=O)c1ccccc1
inactive: [2] 0.965 | [3] 0.974 | [4] 0.986 | [5] 0.974 | [6] 0.973 | [7] 0.965 | [8] 0.969 | [9] 0.971 | [1] 0.929 | [10] 0.927 | [11] 1.03 | [12] 0.995 | [13] 0.961 | [14] 0.976 | [15] 0.902 | [16] 0.954 | [17] 1.06 | [18] 0.839 | [19] 1.04 | [20] 0.95 | [21] 0.905 | [22] 0.998 | [23] 0.983 | [25] 1.01 | S. cerevisiae deletion strains, locus YOL006C, strain TOP1, stronger effect = lower value 0.923 | [26] 0.885 | [27] 1.02 | [28] 0.928 | [29] 0.967
active: [24] 0.942

CC(C)S(=O)(=O)c1csc(C(N)=O)c1Cl
inactive: [2] 1.01 | [3] 1.02 | S. cerevisiae deletion strains, locus YCL061C, strain MRC1, stronger effect = lower value 1.02 | [4] 0.989 | [5] 1.01 | [6] 0.958 | [7] 1.04 | [8] 1 | [9] 1 | [1] 1.09 | [10] 1 | [11] 0.983 | [12] 1.01 | [13] 1.01 | [14] 1.01 | [15] 1.05 | [16] 1.01 | [17] 1.02 | [18] 1.05 | [19] 0.996 | [20] 1.01 | [21] 0.996 | S. cerevisiae deletion strains, locus YMR307W, strain GAS1, stronger effect = lower value 1.01 | [22] 1 | [23] 1.04 | [24] 1.01 | [25] 1.03 | [26] 0.954 | [27] 0.991 | [28] 1.07 | [29] 1.02
